Mcl1 Bid PPI: Mcl-1/Bid binding inhibitors, primary screen, biochemical, TR-FRET, 1536-well | 220,000 tested, 0.97% active | AID 1021, 2008 | TR-FRET Mcl-1/Bid-Dy647 peptide binding | inhibition, % at 21.7 µM | Induced myeloid leukemia cell differentiation protein Mcl-1 (Homo sapiens), Q07820;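 active = compounds that cut the binding signal by more than half at the single screening dose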;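 also: His-tagged Mcl-1 with europium anti-His antibody binding Bid BH3 peptide; 0% = Mcl-1 plus peptide wells and 100% = peptide-only wells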
GLD-1 TGE inh: GLD-1/TGE RNA complex disruptors, primary screen, biochemical, fluorescence polarization; inhibition, % at 5.96 µM; Female germline-specific tumor suppressor gld-1 (Caenorhabditis elegans), Q17339; AID 2280, 2010; purified GLD-1 + fluorescein TGE RNA; 320,000 tested, 0.44% active;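 active = percent inhibition above a per-plate cutoff, the plate mean of test compounds plus 3 SD, cut at about 30% in these data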;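 also: 0% = DMSO wells with GLD-1 and probe and 100% = wells lacking GLD-1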
Target sequence (Q17339 whole entry, looked up): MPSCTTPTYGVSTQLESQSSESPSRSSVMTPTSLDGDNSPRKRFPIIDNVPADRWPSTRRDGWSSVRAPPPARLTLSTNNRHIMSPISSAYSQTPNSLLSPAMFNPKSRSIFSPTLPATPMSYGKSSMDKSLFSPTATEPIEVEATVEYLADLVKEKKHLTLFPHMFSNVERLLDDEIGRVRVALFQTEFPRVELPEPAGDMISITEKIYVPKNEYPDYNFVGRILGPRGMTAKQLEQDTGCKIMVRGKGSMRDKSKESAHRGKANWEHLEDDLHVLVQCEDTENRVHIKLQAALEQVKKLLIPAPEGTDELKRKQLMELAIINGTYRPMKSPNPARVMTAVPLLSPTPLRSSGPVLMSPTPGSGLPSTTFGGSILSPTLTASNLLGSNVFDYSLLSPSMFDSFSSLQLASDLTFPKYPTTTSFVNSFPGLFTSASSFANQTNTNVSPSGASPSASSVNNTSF
Mcl1-Noxa inh: Mcl-1/Noxa binding inhibitors, primary screen, biochemical, TR-FRET, 1536-well; TR-FRET Mcl-1/Noxa peptide binding, 2 h; inhibition, % at 21.7 µM; 220,000 tested, 1.5% active; Induced myeloid leukemia cell differentiation protein Mcl-1 (Homo sapiens), Q07820;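 active = compounds that cut the protein-peptide binding signal by more than 50% relative to plate controls in a single-dose test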;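 also: His-tagged Mcl-1 with rhodamine Noxa BH3 peptide and terbium anti-His antibody; 0% = Mcl-1 plus Noxa peptide wells and 100% = peptide-only wells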
MCL1-BIM inh: inhibitors of MCL1 binding to BIM-BH3, primary screen, biochemical, fluorescence polarization; Induced myeloid leukemia cell differentiation protein Mcl-1 (Homo sapiens), Q07820; GST-MCL1 / FITC-Bim-BH3 fluorescence polarization; inhibition, % at 10.9 µM; 320,000 tested, 0.68% active; AID 2057, 2009;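 active = inhibition above the mean inhibition of all tested compounds plus 3 SD, set per campaign, cut at about 40% in these data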;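 also: 0% = DMSO wells and 100% = unlabeled Bim-BH3 peptide control; higher means more loss of mP so more displacement of Bim peptide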
Mcl-1 Bim block: inhibitors of Bim peptide binding to Mcl-1, primary screen, biochemical, bead-based flow cytometry, multiplex; AID 1009, 2008; 190,000 tested, 0.1% active; Bim peptide-Mcl-1 binding; inhibition, % at 10 µM; in the data active = inhibition above about 40%;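 also: 0% = no compound tracer wells and 100% = peptide blocker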
Bcl-xL primary: inhibitors of human Bcl-xL, primary screen, biochemical, fluorescence polarization, HTS; Bcl-2-like protein 1 (Homo sapiens), Q07817; GST-Bcl-xL / FITC-Bim BH3 peptide fluorescence polarization; inhibition, % at 10.9 µM; 320,000 tested, 0.7% active; AID 2129, 2009;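 active = inhibition above the mean of all tested compounds plus 3 SD, cutoff set per campaign, cut at about 30% in these data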;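 also: 0% = DMSO wells and 100% = unlabeled Bim-BH3 peptide competitor; inhibitors lower millipolarization by displacing the labeled peptide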
Target sequence (Q07817 whole entry, looked up): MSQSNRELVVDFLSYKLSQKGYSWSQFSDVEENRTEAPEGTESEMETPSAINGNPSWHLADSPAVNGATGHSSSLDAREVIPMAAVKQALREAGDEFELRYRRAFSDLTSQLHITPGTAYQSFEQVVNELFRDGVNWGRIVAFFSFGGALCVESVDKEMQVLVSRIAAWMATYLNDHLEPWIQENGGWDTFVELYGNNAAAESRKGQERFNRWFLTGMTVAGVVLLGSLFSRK
The depositor's hits bear a star; nt = no result given; + = active, no number. Hits are enriched below; roughly 2.3% of the tested compounds scored in any of these assays.

SMILES | Mcl1 Bid PPI | GLD-1 TGE inh | Mcl1-Noxa inh | MCL1-BIM inh | Mcl-1 Bim block | Bcl-xL primary
CC1(C)CCCN(C(=O)c2coc(=O)c(Br)c2)C1 | -25 | nt | 79* | nt | 0 | nt
COc1ccccc1CNC(=O)CN(C)S(=O)(=O)c1ccc(Br)s1 | nt | -2 | nt | -4 | nt | 2
O=C(/C=C/c1ccc(O)c(O)c1)O[C@H](Cc1ccc(O)c(O)c1)C(=O)O | -105 | nt | 93* | nt | nt | nt
O=c1c2cnn(-c3ccccc3)c2nc(-c2cccs2)n1-c1ccc(Cl)cc1 | 20 | 4 | 24 | 4 | -2 | 7
Nc1nnc(CC(=O)N/N=C/c2ccc(-c3ccc(Cl)cc3Cl)o2)s1 | 49 | -4 | 51* | 12 | nt | 0
CC(C)Cn1cc(C(=O)N2CCC(C)CC2)c2c3ccccc3n(C)c2c1=O | -1 | 5 | 22 | 1 | 1 | -1
Cn1nnnc1SCC1=C(C(=O)O)N2C(=O)[C@@H](NC(=O)[C@H](O)c3ccccc3)[C@H]2SC1 | -57 | 3 | 51* | 11 | -4 | 9
Nc1ccccc1-c1nc2ccccc2s1 | -13 | 3 | 10 | 8 | 0 | 7
Cc1cccc(OCc2nc(C#N)c(NCc3ccc4c(c3)OCO4)o2)c1 | 83* | 0 | 8 | -5 | 0 | -2
COc1ccc(OC)c(S(=O)(=O)ON2C(=O)c3ccccc3C2=O)c1 | nt | -2 | nt | 4 | nt | -2
COc1cc(C(=O)Nc2nc3ccc4nc(C)sc4c3s2)cc(OC)c1OC | 4 | -1 | 12 | -3 | -3 | -1
CC(C(=O)N(C)C1CCS(=O)(=O)C1)N1C(=O)/C(=C/c2ccco2)SC1=S (centres undefined) | nt | 9 | nt | 33 | nt | 16
Cc1cc(C)c(S(=O)(=O)/N=C2\C=CC(=O)C(Cl)=C2)c(C)c1 | 47 | 0 | 96* | 32 | 1 | 16
C(=N\N1CCN(Cc2cccc3ccccc23)CC1)/c1cccnc1 | 58* | 7 | -9 | -6 | 0 | -4
O=C(c1cc(F)ccc1F)C1CCCN(C(=O)CCCN2CCCCC2=O)C1 (centres undefined) | 6 | 4 | 27 | 5 | -3 | 51*
Cc1ccnc2nc(C(=O)OCC(=O)N(Cc3ccccc3)C(C)(C)C)nn12 | nt | -1 | nt | nt | nt | nt
COc1ccc(N2CCN(C(=O)CN(c3cccc(OC)c3)S(=O)(=O)c3ccccc3)CC2)cc1 | nt | 0 | nt | 8 | nt | 8
O=C(O)c1cc([N+](=O)[O-])ccc1NCc1ccccc1Cl | 13 | 5 | 0 | 5 | -1 | 10
Cc1cc(C)c(S(=O)(=O)/N=C2/C=C(SCC(=O)O)C(=O)c3ccccc32)cc1C | 28 | nt | 87* | nt | 2 | nt
O=C1c2ccccc2OC2(C=Cc3ccccc3O2)N1Cc1ccccc1 (centres undefined) | -11 | 6 | 17 | -5 | -1 | -1
CCCN1C(=O)/C(=C/c2ccc(C)o2)NC1=S | -23 | 13 | 35 | 34 | 2 | 28
COc1cc(/C=C(\C#N)c2nc3ccc(C)cc3[nH]2)cc([N+](=O)[O-])c1O | -47 | nt | 81* | nt | 11 | nt
COc1cc(/C=C2\SC(=S)N(CC(=O)NC3=NCCS3)C2=O)cc(OC)c1OC | 0 | 5 | 12 | 15 | 0 | 6
Cc1cc(=O)oc2cc(NC(=O)c3ccccc3OC(F)F)ccc12 | nt | 10 | nt | 13 | nt | 20
Cn1c(N)nc2nc(CCc3ccccc3)c(=O)[nH]c2c1=O | nt | 30 | nt | 41* | nt | 40*
SMILES | Mcl1 Bid PPI | GLD-1 TGE inh | Mcl1-Noxa inh | MCL1-BIM inh | Mcl-1 Bim block | Bcl-xL primary
Cc1ccc(C(=O)NNC(=O)CCC(=O)Nc2cc(C)on2)cc1 | 86* | 2 | 4 | 14 | -4 | 2
O=C(COC(=O)c1ccccc1OCc1ccccc1Cl)NCC1CCCO1 (centres undefined) | nt | 3 | nt | nt | nt | nt
COc1cccc(OC)c1C(=O)N1CCN(c2ccccn2)CC1 | 95* | 5 | 35 | 5 | 1 | 3
C=CCn1c(SCC(=O)NC2CC2)nnc1C1CC1 | nt | 1 | nt | 1 | nt | 2
CC(=O)Nc1ccc(C(=O)Nc2nc(-c3cccnc3)cs2)cc1 | -40 | 4 | 35 | -26 | 0 | -18
COc1ccc(NC(=S)NC2CC3CCC(C2)N3Cc2ccco2)cc1 (centres undefined) | -84 | 1 | -3 | -3 | 0 | -4
O=C(N=Nc1c(O)[nH]c2ccc([N+](=O)[O-])cc12)c1cc(-c2ccccc2Cl)nc2ccccc12 | 96* | -3 | 77* | 5 | -4 | 0
O=[N+]([O-])c1cc(Br)c(O)c(/C=N/Nc2nnnn2-c2cccc3ccccc23)c1 | 66* | 6 | 34 | 19 | -1 | -5
COc1ccc2cc3c(N)nn(C(=O)c4ccccc4[N+](=O)[O-])c3nc2c1 | -5 | 6 | 27 | 4 | 0 | 8
COCCCn1c(=NC(=O)c2ccncc2)c(C#N)cc2c(=O)n3cccc(C)c3nc21 | 27 | 19 | 6 | 39 | 0 | 41*
Cc1ccc(Cl)cc1NC(=O)CCS(=O)(=O)c1cccc2nonc12 | nt | 2 | nt | 0 | nt | 1
Cn1c2ccccc2c(=O)c2c(=O)n(-c3ccccc3)c(C3CCCCC3)nc21 | -9 | 1 | 19 | 9 | -3 | 5
O=S(=O)(Nc1cc(Sc2cccc3cccnc23)c(O)c2ccccc12)c1ccc(F)cc1 | -28 | 26 | 51* | 23 | 1 | 19
COc1ccccc1N1C(=O)C(Cl)=C(Nc2ccccc2O)C1=O | 5 | nt | 76* | nt | 2 | nt
O=S1(=O)CCC(NC2CCCC2)C1 (centres undefined) | nt | 1 | nt | 6 | nt | 6
COc1ccc(C(O)(CC(C)C)C(CN2CCOCC2)c2ccccc2)cc1 (centres undefined) | nt | 4 | nt | 0 | nt | 47*
CC(C)CCNC(=O)NC(=O)COc1ncnc2sccc12 | -19 | 4 | 16 | 5 | 0 | 5
O=[N+]([O-])c1cccnc1Sc1ccc(F)cc1 | nt | -10 | nt | 0 | nt | 2
COc1cccc(C(C)NC(=O)C2CCCC2)c1 (centres undefined) | nt | -2 | nt | -8 | nt | 3
CCCC(=O)Nc1nnc(-c2cccc(OCC)c2)s1 | 86* | 5 | 6 | 5 | -2 | -1
CC1CN(C(=O)c2cc(S(=O)(=O)N3CCCCC3)ccc2Cl)CC(C)O1 (centres undefined) | nt | 5 | nt | 4 | nt | 3
